About 79,000 compounds went through this panel and 15% of them were active in at least one assay; those are over-represented in the sample as a whole. A number with no mark means an inactive call. Calls of active or inactive are those of the source. Rule as the data show it: active = growth inhibition above about 70%; inactive = the rest. Where a SMILES comes first, the peptide text is derived from it. [ ]: non-standard residue; d: D form. The star is where a group is joined. ξ: configuration not given here. ξPhe(4-NO2) = NC(Cc1ccc([N+](=O)[O-])cc1)C(=O)O; Cbz = O=C(OCc1ccccc1)*; Boc = CC(C)(C)OC(=O)*; OBn = c1ccc(CO*)cc1; ξM = CSCCC(N)C(=O)O
Assays:
[1] = NCI Yeast Anticancer Drug Screen. Data for the rad50 strain (AID 155);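 also: 0% = growth of vehicle-only cultures of the same strain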; details: S. cerevisiae rad50 strain growth inhibition; at 50.0 µM; hits give high values
Outline: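 Compounds were tested on a yeast strain with an engineered DNA damage repair alteration; the reported value is growth inhibition normalised to vehicle treatment.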

[2] = NCI Yeast Anticancer Drug Screen. Data for the mec2-1 strain (AID 157); details: S. cerevisiae mec2-1 strain, at 50.0 µM, hits give high values
Outline: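 Growth inhibition is read against vehicle-treated controls after compound exposure of the mec2-1 yeast strain, which is defective in DNA damage repair or cell cycle control.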

[3] = NCI Yeast Anticancer Drug Screen. Data for the sgs1 mgt1 strain (AID 161);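 also: 0% = growth of cultures given vehicle only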; details: S. cerevisiae sgs1 mgt1 strain, at 50.0 µM, hits give high values
Outline: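 Growth of a repair-deficient yeast mutant was monitored after compound treatment and expressed as inhibition relative to vehicle-treated cultures.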

[4] = NCI Yeast Anticancer Drug Screen. Data for the cln2 rad14 strain (AID 165);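 also: 0% = growth equal to vehicle treated cultures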; details: S. cerevisiae cln2 rad14 strain, at 50.0 µM, hits give high values
Outline: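 Growth inhibition, relative to vehicle-treated controls, is the read-out. The test organism is a yeast strain with defined genetic alterations, cln2 rad14.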

[5] = NCI Yeast Anticancer Drug Screen. Data for the bub3 strain (AID 167); details: S. cerevisiae bub3 mutant strain, at 50.0 µM, hits give high values
Outline: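 Growth of a checkpoint-deficient yeast mutant is measured after compound exposure. Values represent inhibition relative to vehicle.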

[6] = NCI Yeast Anticancer Drug Screen. Data for the mlh1 rad18 strain (AID 175); details: S. cerevisiae mlh1 rad18 strain growth inhibition; at 50.0 µM; hits give high values
Outline: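 Cells of a genetically altered yeast strain, deficient in DNA damage repair, were treated with compound. Their growth was then compared with that of vehicle-treated cultures to give inhibition.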

Nc1nc2nc(Br)[nH]c2c(=O)[nH]1
growth inhibition [1]: -5.5%
growth inhibition [2]: -7.9%
growth inhibition [3]: -29.3%
growth inhibition [4]: -17.2%
growth inhibition [5]: -14.2%
growth inhibition [6]: -33.9%

C=CC[N+](CCO)(CCO)CCCCCCCCCCCCCCCCCC
growth inhibition [1]: 98.4% (active)
growth inhibition [2]: 99% (active)
growth inhibition [3]: 99.2% (active)
growth inhibition [4]: 96.1% (active)
growth inhibition [5]: 98.5% (active)
growth inhibition [6]: 97.8% (active)

CC(=O)C1COC(O)C1C (stereo not given)
growth inhibition [1]: -5.45%
growth inhibition [2]: -21.9%
growth inhibition [3]: -15.2%
growth inhibition [4]: 13.4%
growth inhibition [5]: -24.6%
growth inhibition [6]: 2.05%

O=C1c2ccccc2C(=O)c2c(NCCNC(=O)C3CCCN3)ccc(NCCNC(=O)C3CCCN3)c21 (stereo not given)
growth inhibition [1]: -1.25%
growth inhibition [2]: -11.7%
growth inhibition [3]: 21.8%
growth inhibition [4]: 3.4%
growth inhibition [5]: -3.7%
growth inhibition [6]: -85.5%

Cc1c(Cl)cccc1NC(=O)Oc1ccc(Cl)cc1
growth inhibition [1]: 1.75%
growth inhibition [2]: -2.75%
growth inhibition [3]: -5.6%
growth inhibition [4]: -7.45%
growth inhibition [5]: -9.7%
growth inhibition [6]: -4.05%

O=C(O)c1sccc1Cc1ccsc1
growth inhibition [1]: -6.85%
growth inhibition [2]: -10.8%
growth inhibition [3]: -8.65%
growth inhibition [4]: -27.6%
growth inhibition [5]: -25.9%
growth inhibition [6]: 5%

CC(C)OC(=O)Oc1ccc(Cl)cc1Cl
growth inhibition [1]: 6.2%
growth inhibition [2]: -19.1%
growth inhibition [3]: 10.1%
growth inhibition [4]: -47.2%
growth inhibition [5]: -9.95%
growth inhibition [6]: 3.45%

Oc1ccccc1-c1cc(-c2ccccc2)nc(NCCCCCCNc2nc(-c3ccccc3)cc(-c3ccccc3O)n2)n1
growth inhibition [1]: 9.85%
growth inhibition [2]: 3.9%
growth inhibition [3]: -12.1%
growth inhibition [4]: -24.2%
growth inhibition [5]: -6.4%
growth inhibition [6]: 11.2%

CCN(CC)CCCCNc1ccnc(N)n1
growth inhibition [1]: -8.65%
growth inhibition [2]: -10.5%
growth inhibition [3]: 2.7%
growth inhibition [4]: -23.3%
growth inhibition [5]: 18.2%
growth inhibition [6]: 16%

Clc1ccc2c(c1)[nH]c1c2nc2sccn21
growth inhibition [1]: -7.25%
growth inhibition [2]: -14.7%
growth inhibition [3]: -0.3%
growth inhibition [4]: 1.15%
growth inhibition [5]: -12.9%
growth inhibition [6]: -10.1%

C/C(CCl)=N/NC(N)=S
growth inhibition [1]: -13.2%
growth inhibition [2]: -2.5%
growth inhibition [3]: -18.4%
growth inhibition [4]: 7%
growth inhibition [5]: -11.9%
growth inhibition [6]: -12.5%

CC(O)(C1CC1)C(C(=O)O)c1ccccc1 (stereo not given)
growth inhibition [1]: -15.4%
growth inhibition [2]: -6.85%
growth inhibition [3]: 1.9%
growth inhibition [4]: -26.7%
growth inhibition [5]: 1.55%
growth inhibition [6]: 10.6%

O=C1Nc2ccccc2/C1=N\[O-].O=C1Nc2ccccc2/C1=N\[O-].[Cu+2]
growth inhibition [1]: -10.2%
growth inhibition [2]: -5.5%
growth inhibition [3]: -30.5%
growth inhibition [4]: -0.3%
growth inhibition [5]: -23.4%
growth inhibition [6]: -21.1%

CN1CCCCCC1
growth inhibition [1]: -8.05%
growth inhibition [2]: -8.45%
growth inhibition [3]: 5.95%
growth inhibition [4]: -4.95%
growth inhibition [5]: -10.9%
growth inhibition [6]: -0.85%

O=C(O)C(Cc1ccc(O)cc1)N=Cc1nc(-c2ccccc2)oc1O (stereo not given)
growth inhibition [1]: -3.5%
growth inhibition [2]: -3.5%
growth inhibition [3]: 0.25%
growth inhibition [4]: 3%
growth inhibition [5]: -6.5%
growth inhibition [6]: 0.7%

C=CCOCC(CCl)OC(=O)C(C)C (stereo not given)
growth inhibition [1]: -4.95%
growth inhibition [2]: -11.8%
growth inhibition [3]: -13.3%
growth inhibition [4]: -9.9%
growth inhibition [5]: 0.7%
growth inhibition [6]: -20.2%

Cc1nnnn1C12CC3CC(CC(C3)C1)C2
growth inhibition [1]: 11.7%
growth inhibition [2]: 5.7%
growth inhibition [3]: -5.75%
growth inhibition [4]: -14.3%
growth inhibition [5]: -15.7%
growth inhibition [6]: 15.1%

Cc1ccc(-n2cc(/C(N)=N/O)c3ccccc3c2=O)cc1
growth inhibition [1]: -29.8%
growth inhibition [2]: -32.4%
growth inhibition [3]: -32.8%
growth inhibition [4]: -28.6%
growth inhibition [5]: -22.8%
growth inhibition [6]: -32.5%

COc1cc(OC)c(C2c3cc4c(cc3OC(C)(N3CCCC3)C2C)OCO4)c(OC)c1 (stereo not given)
growth inhibition [1]: 4.5%
growth inhibition [2]: 14.6%
growth inhibition [3]: 5.25%
growth inhibition [4]: -8.65%
growth inhibition [5]: 9.45%
growth inhibition [6]: 20.3%

Nc1ccc(/C=C/c2ccc(N)cc2)cc1
growth inhibition [1]: 9.05%
growth inhibition [2]: -0.95%
growth inhibition [3]: -1.4%
growth inhibition [4]: -1.25%
growth inhibition [5]: 8.9%
growth inhibition [6]: 5.05%

CCc1ccc(Cc2ccc(CC)c(NC(=O)C(=O)C3NC(=S)NC3=O)c2CC)c(CC)c1NC(=O)C(=O)C1NC(=S)NC1=O (stereo not given)
growth inhibition [1]: -5.2%
growth inhibition [2]: -9.5%
growth inhibition [3]: 5.25%
growth inhibition [4]: 5.1%
growth inhibition [5]: 3.85%
growth inhibition [6]: -3.65%

CC1=C(C(=O)Nc2cc(C)ccn2)CCO1
growth inhibition [1]: 4.55%
growth inhibition [2]: -11.4%
growth inhibition [3]: -7.2%
growth inhibition [4]: -33%
growth inhibition [5]: 11.7%
growth inhibition [6]: 15%

CC1=C(C(=O)NCCc2ccccc2)CC(C(=O)NCCc2ccccc2)=C(C)N1
growth inhibition [1]: -9.8%
growth inhibition [2]: 6.4%
growth inhibition [3]: 5.75%
growth inhibition [4]: 14.5%
growth inhibition [5]: -13.2%
growth inhibition [6]: -32.1%

Cc1cnc(Br)c(Br)c1
growth inhibition [1]: 2.85%
growth inhibition [2]: 0.8%
growth inhibition [3]: 3.45%
growth inhibition [4]: 15.9%
growth inhibition [5]: 5.1%
growth inhibition [6]: 13.1%

O=C(C[n+]1ccccc1)c1ccccc1
growth inhibition [1]: 1.75%
growth inhibition [2]: -4.4%
growth inhibition [3]: -2.4%
growth inhibition [4]: -18.5%
growth inhibition [5]: 9.45%
growth inhibition [6]: 30.7%

CCCN1c2c3c(O)c4c(O)c(C)c5c(c4c2O)C(=O)C(C)(O/C=C/C(OC)C(C)C(OC(C)=O)C(C)C(O)C(C)C(O)C(C)/C=C/C=C(/C)C(=O)N3C1C)O5 (stereo not given)
growth inhibition [1]: 22.6%
growth inhibition [2]: 35.9%
growth inhibition [3]: 44%
growth inhibition [4]: 37.2%
growth inhibition [5]: 19%
growth inhibition [6]: 18.2%

C=NC1CCCCC1
growth inhibition [1]: 0.95%
growth inhibition [2]: -3.75%
growth inhibition [3]: -10.6%
growth inhibition [4]: 2%
growth inhibition [5]: 14.7%
growth inhibition [6]: 3.75%

CC(C)(C)OC(=O)NC(Cc1ccc([N+](=O)[O-])cc1)C(=O)NCC(=O)OCc1ccccc1 (stereo not given) (Boc-[ξPhe(4-NO2)]-Gly-OBn)
growth inhibition [1]: -17.4%
growth inhibition [2]: 8.45%
growth inhibition [3]: 7.05%
growth inhibition [4]: 32.5%
growth inhibition [5]: -5.5%
growth inhibition [6]: -9%

COc1cc2c(cc1OC)C1C(=O)c3c(O)cc4c(c3OC1CO2)C=CC(C)(C)O4 (stereo not given)
growth inhibition [1]: 49.8%
growth inhibition [2]: 10.3%
growth inhibition [3]: 14.3%
growth inhibition [4]: 15.3%
growth inhibition [5]: 33.9%
growth inhibition [6]: 36.7%

CCOC(=O)CCC(C)=O
growth inhibition [1]: 22.8%
growth inhibition [2]: 11.2%
growth inhibition [3]: 14.9%
growth inhibition [4]: 20.5%
growth inhibition [5]: 14.7%
growth inhibition [6]: 11%

CC(C)C(=O)/C=C/c1ccc(Br)cc1
growth inhibition [1]: 29.9%
growth inhibition [2]: -4.95%
growth inhibition [3]: 1%
growth inhibition [4]: 2.6%
growth inhibition [5]: -14.8%
growth inhibition [6]: 24.9%

Cc1cc(O)c(C(c2ccc3c(c2)OCO3)c2c(O)cc(C)[nH]c2=O)c(=O)[nH]1
growth inhibition [1]: 31.1%
growth inhibition [2]: 17.2%
growth inhibition [3]: -4.35%
growth inhibition [4]: -1.1%
growth inhibition [5]: 0%
growth inhibition [6]: -34%

O=C1OC(c2ccccc2)=N/C1=C\c1ccco1
growth inhibition [1]: -2.95%
growth inhibition [2]: -19.3%
growth inhibition [3]: -24.4%
growth inhibition [4]: 19.6%
growth inhibition [5]: -22.2%
growth inhibition [6]: 23.6%

C=CCNc1nc2c(s1)CCc1cc(OC)c(OC)cc1-2
growth inhibition [1]: 30.1%
growth inhibition [2]: 10.6%
growth inhibition [3]: 12%
growth inhibition [4]: 29.4%
growth inhibition [5]: 15.2%
growth inhibition [6]: 61.6%

CC1(C)OC(C)(C)c2c1nnc(-c1ccccc1[N+](=O)[O-])[n+]2[O-]
growth inhibition [1]: 8.1%
growth inhibition [2]: 11.5%
growth inhibition [3]: 22.4%
growth inhibition [4]: 12.8%
growth inhibition [5]: 26.9%
growth inhibition [6]: 14.1%

O=S(=O)(O)c1cc2c3ccccc3ccc2c2ccccc12
growth inhibition [1]: 1.75%
growth inhibition [2]: -5.35%
growth inhibition [3]: 13.8%
growth inhibition [4]: -15.5%
growth inhibition [5]: -1.35%
growth inhibition [6]: 21.8%

COC(=O)c1cc2ccccc2cc1Nc1ccc2ccccc2c1
growth inhibition [1]: 2.25%
growth inhibition [2]: 4.7%
growth inhibition [3]: 5.25%
growth inhibition [4]: -10.3%
growth inhibition [5]: -0.7%
growth inhibition [6]: 7.3%

N#Cc1ccc(OCCSCCCCCCCCCCSCCOc2ccc(C#N)cc2)cc1
growth inhibition [1]: -16.8%
growth inhibition [2]: -20.9%
growth inhibition [3]: -19.8%
growth inhibition [4]: -6.05%
growth inhibition [5]: -1%
growth inhibition [6]: -15.8%

ClC/C=C/COC1CCCCO1 (stereo not given)
growth inhibition [1]: 6.8%
growth inhibition [2]: -8.55%
growth inhibition [3]: -8.5%
growth inhibition [4]: -13.8%
growth inhibition [5]: -7.6%
growth inhibition [6]: -8.9%

CSCCC(NC(=O)CNC(=O)CNC(=O)OCc1ccccc1)C(=O)O (stereo not drawn) (Cbz-Gly-Gly-[ξM]-OH)
growth inhibition [1]: 96.5% (active)
growth inhibition [2]: 98.7% (active)
growth inhibition [3]: 92.5% (active)
growth inhibition [4]: 98.4% (active)
growth inhibition [5]: 99% (active)
growth inhibition [6]: 96.7% (active)

From PubChem BioAssay (NCI)
